Holding throughout (design): scale not given: direction of the effect not stated beside the values
Assay [1] addresses Protein translocase subunit SecA (Escherichia coli (strain K12)) (UniProt P10408). Put plainly: Assay to Identify E. coli SecA ATPase Inhibitors. In kind it is functional. To be noted: 30 µM.
Assay [2] has as its target T1, Ubiquitin-activating enzyme e1, putative (Leishmania donovani (strain BPK282A1)) (UniProt E9BSI1).
T1 sequence (whole entry): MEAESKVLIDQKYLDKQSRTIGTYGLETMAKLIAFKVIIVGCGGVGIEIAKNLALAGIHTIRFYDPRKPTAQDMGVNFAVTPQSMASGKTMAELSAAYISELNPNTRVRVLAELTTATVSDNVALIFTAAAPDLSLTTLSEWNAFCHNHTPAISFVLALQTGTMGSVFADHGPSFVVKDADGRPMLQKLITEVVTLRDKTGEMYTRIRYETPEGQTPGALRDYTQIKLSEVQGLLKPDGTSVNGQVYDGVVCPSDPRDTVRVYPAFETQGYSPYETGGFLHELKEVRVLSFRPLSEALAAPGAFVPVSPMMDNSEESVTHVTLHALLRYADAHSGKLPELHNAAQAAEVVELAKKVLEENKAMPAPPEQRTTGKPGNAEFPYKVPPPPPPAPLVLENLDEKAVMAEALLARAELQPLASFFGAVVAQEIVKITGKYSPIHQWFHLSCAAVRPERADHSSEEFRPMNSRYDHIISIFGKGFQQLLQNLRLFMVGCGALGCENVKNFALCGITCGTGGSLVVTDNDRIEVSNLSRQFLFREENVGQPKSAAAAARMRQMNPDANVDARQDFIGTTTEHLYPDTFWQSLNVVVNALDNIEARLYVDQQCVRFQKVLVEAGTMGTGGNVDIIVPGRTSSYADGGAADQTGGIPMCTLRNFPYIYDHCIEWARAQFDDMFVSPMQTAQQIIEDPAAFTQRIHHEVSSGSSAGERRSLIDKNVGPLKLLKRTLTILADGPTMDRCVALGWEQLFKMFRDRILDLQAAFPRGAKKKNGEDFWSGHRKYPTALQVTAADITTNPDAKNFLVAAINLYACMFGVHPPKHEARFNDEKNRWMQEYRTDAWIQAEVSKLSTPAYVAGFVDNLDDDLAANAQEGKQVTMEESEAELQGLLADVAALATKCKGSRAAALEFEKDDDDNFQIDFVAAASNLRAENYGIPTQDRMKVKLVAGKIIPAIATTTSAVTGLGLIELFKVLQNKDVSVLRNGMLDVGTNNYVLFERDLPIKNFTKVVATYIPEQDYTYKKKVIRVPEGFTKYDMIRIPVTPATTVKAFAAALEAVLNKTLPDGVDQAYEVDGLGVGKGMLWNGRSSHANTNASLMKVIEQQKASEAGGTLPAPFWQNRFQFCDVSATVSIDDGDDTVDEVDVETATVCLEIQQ
Put plainly: Leishmania donovani Ubiquitin Activating Enzyme (LdE1). In kind it is functional. Conditions: 30 µM.

Assay [3] deals with AMP-activated protein kinase, AMPK (Homo sapiens) (UniProt P54646+O43741+P54619+Q9UGJ0+Q9Y478+Q13131+Q9UGI9). Put plainly: AMP-dependent Kinase enzyme assay. An in vitro enzyme assay that detects ADP turnover that is directly proportional to AMPK activity. This uses naive AMPK that is activated during the assay with MK-8722. Format: functional. To be noted: 30 µM.
For assay [4], the target named is Sialic acid-binding Ig-like lectin 9 (Homo sapiens) (UniProt Q9Y336). Put plainly: Hs-Siglec9 ALPHAscreen SOP 20170721. To be noted: 10 µM.
The subject of assay [5] is Trypanosoma cruzi. The assay can be described thus: Trypanosoma cruzi phosphomannomutase and mannose-1-phosphate guanylyltransferase assay. Format: functional. To be noted: 10 µM.
In assay [6] the target is T2, Arginase-2, mitochondrial (Homo sapiens) (UniProt P78540).
T2 sequence (whole entry): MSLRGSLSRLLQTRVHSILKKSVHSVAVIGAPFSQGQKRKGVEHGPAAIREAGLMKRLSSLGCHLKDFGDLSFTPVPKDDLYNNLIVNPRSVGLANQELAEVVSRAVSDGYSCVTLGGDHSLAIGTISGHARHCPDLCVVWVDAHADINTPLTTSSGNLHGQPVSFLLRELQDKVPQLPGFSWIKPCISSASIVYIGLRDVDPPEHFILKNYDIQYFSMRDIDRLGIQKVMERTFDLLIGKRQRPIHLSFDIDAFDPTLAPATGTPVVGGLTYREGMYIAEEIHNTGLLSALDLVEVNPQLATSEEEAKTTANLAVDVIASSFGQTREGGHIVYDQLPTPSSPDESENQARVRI
The assay can be described thus: in vitro enzyme assay to detect the production of urea directly proportional to the activity of Arginase II. Note: in the data most compounds retested in dose-response had high values. Format: functional. Conditions: 33.3 µM.

The target in assay [7] is T3, Proteasome subunit beta (Trypanosoma cruzi) (UniProt O96673).
T3 sequence (whole entry): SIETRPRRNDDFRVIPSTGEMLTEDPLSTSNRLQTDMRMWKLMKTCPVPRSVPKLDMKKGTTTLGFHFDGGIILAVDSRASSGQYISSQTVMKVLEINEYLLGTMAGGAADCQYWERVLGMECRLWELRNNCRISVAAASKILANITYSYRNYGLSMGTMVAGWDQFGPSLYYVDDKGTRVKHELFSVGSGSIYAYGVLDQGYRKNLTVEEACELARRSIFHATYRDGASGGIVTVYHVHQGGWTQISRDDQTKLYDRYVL
The assay can be described thus: Trypanosoma cruzi proteasome chymotrypsin-like activity (TcProtChymo) assay. Note: in the data most compounds retested in dose-response had high values. To be noted: 9.37 µM. In kind it is functional.

For assay [8], the species on record is Homo sapiens. The assay can be described thus: To identify inhibition of the IFN signalling (Jak-Stat) pathway via expression of an eGFP reporter gene under the control of an IFN-stimulated response element (ISRE) containing MxA promoter. In kind it is functional. Conditions: 30 µM. In general terms: Reporter assays use an easily measured gene product as a stand-in for the process of interest.

For assay [9], the target named is T4, Tyrosyl-tRNA synthetase, putative (Trypanosoma cruzi (strain CL Brener)) (UniProt Q4DSP6).
T4 sequence (whole entry): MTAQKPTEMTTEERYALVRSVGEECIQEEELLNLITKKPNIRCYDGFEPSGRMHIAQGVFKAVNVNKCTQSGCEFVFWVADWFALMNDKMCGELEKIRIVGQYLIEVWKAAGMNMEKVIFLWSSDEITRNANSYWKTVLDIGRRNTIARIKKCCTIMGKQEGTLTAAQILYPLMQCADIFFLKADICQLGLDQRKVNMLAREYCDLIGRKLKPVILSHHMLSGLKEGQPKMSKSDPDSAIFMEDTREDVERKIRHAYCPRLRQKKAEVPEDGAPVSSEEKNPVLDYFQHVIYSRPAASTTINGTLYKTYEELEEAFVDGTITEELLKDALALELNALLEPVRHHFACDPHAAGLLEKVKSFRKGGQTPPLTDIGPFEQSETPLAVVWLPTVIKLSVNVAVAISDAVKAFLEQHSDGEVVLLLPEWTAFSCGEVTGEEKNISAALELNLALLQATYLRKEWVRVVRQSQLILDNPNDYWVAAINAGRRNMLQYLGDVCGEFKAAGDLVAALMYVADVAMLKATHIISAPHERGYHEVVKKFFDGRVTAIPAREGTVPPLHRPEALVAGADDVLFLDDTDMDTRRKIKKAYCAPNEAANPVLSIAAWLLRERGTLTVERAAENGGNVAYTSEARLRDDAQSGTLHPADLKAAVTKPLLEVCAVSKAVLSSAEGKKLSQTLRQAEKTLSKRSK
Put plainly: Trypanosoma cruzi tyrosyl tRNA synthetase (TcYRS) _High Tyrosine SOP. Note: in the data most compounds retested in dose-response had high values. Format: functional. To be noted: 30 µM.

Assay [10] concerns the target T4, Tyrosyl-tRNA synthetase, putative (Trypanosoma cruzi (strain CL Brener)). Put plainly: Trypanosoma cruzi tyrosyl tRNA synthetase (TcYRS) SOP. To be noted: 30 µM. In kind it is functional.
Assay [11] concerns the target Chromo domain-containing protein 1 (Saccharomyces cerevisiae (strain ATCC 204508 / S288c) (Baker's yeast)) (UniProt P32657). The assay can be described thus: ScCHD-1 Enzyme Inhibition Assay. Note: in the data most compounds retested in dose-response had high values. In kind it is functional. Conditions: 30 µM.

Molecules are shown by their SMILES. For some of these results: Results with a measured potency or affinity are listed apart.

Sequence of Protein translocase subunit SecA (Escherichia coli (strain K12)) (P10408 whole entry): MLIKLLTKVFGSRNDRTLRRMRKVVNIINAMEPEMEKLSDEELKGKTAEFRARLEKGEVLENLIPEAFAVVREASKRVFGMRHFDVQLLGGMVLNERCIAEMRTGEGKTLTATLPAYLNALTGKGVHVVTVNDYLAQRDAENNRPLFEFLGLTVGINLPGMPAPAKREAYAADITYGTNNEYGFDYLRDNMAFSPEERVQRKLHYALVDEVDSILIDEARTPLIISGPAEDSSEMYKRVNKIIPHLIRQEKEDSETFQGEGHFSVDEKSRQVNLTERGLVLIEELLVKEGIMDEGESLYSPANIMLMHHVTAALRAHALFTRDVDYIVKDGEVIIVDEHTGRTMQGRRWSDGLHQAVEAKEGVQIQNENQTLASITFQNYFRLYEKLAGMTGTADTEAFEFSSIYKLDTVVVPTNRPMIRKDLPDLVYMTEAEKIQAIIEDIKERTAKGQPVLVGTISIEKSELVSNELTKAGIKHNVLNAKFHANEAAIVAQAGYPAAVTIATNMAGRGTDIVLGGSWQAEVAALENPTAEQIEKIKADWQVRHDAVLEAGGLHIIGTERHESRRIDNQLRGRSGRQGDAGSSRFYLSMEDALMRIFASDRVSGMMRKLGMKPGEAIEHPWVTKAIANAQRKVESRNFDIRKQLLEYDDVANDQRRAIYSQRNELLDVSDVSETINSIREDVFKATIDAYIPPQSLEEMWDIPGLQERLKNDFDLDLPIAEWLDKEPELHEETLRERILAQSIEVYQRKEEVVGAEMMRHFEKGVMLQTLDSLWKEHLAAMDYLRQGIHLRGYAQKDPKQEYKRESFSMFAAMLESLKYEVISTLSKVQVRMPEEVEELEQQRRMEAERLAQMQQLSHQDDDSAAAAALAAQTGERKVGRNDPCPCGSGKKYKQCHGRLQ
Sequence of Sialic acid-binding Ig-like lectin 9 (Homo sapiens) (Q9Y336 whole entry): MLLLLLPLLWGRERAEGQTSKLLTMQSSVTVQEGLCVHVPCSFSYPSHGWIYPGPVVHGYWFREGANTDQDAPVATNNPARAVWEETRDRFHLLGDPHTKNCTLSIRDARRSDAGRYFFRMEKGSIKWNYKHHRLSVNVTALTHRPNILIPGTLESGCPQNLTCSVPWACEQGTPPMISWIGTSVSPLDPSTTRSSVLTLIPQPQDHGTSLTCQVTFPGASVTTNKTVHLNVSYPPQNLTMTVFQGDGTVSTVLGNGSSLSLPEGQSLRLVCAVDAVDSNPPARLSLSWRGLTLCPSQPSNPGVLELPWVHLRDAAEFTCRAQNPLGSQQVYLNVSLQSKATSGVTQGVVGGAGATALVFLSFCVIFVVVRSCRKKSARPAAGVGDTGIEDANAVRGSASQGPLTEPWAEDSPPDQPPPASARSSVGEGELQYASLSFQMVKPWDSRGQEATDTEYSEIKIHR
Sequence of Chromo domain-containing protein 1 (Saccharomyces cerevisiae (strain ATCC 204508 / S288c) (Baker's yeast)) (P32657 whole entry, the tested form may be a part): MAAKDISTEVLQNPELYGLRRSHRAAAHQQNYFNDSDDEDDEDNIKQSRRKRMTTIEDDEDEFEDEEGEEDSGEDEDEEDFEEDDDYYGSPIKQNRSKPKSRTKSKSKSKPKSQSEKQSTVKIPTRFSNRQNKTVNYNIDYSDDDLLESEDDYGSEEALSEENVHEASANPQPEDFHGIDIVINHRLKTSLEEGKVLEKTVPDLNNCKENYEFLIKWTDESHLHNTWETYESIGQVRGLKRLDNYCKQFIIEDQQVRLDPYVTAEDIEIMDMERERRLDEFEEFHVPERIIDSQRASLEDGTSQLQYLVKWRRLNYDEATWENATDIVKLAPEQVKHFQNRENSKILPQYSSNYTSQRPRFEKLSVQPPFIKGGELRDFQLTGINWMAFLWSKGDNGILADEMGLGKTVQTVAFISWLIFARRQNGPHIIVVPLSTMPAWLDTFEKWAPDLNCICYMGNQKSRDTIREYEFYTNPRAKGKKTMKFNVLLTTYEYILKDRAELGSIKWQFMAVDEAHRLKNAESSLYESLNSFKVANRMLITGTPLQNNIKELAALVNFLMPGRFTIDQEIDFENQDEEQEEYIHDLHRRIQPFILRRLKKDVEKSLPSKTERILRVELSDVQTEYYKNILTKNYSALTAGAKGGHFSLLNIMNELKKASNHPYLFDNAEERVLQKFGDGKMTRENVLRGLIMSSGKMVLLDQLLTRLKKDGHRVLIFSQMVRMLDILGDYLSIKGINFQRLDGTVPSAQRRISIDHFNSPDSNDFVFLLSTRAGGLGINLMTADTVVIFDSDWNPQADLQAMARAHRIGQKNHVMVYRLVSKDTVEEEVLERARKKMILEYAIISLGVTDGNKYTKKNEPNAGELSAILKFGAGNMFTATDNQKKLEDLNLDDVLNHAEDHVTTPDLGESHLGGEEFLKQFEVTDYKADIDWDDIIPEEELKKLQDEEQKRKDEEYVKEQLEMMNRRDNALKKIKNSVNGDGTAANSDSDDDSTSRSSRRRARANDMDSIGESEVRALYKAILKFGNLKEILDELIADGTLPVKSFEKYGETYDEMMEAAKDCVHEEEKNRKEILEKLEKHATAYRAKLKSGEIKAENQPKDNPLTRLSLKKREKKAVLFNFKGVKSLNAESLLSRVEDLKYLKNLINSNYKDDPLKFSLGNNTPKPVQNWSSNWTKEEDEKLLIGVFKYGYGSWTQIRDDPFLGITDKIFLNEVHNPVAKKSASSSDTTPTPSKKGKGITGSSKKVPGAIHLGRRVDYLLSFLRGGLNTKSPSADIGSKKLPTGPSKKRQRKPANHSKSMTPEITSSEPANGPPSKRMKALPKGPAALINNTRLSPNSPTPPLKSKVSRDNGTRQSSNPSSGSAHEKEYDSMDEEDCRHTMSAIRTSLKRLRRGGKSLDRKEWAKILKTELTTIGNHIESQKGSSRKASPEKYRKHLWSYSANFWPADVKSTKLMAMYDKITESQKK

With `Cc1cc(C)c(CNC(=O)N(C)Cc2sccc2C)c(=O)[nH]1`, the Percent Effect in [1] is -4.14%; in assay [2] it was 18.4%; in assay [3], -5.42%; in assay [4] it was -3.09%; in assay [5], -3.46%; in assay [6], -2.88%. Besides, the Percent Effect in [7] is 2.62%; in assay [8], 9.33%; in assay [9], 4.43%; in assay [10], 11.1%; in assay [11], -4.59%.
Turning to `O=C(Cn1c(=O)n(Cc2ccco2)c2ncccc21)NC1CCCCC1`, the Percent Effect in assay [1] was -8.09%; in assay [2] it was 14.9%; in assay [3] it was -4.42%; in [4] it was 11.5%; in assay [5], 8.5%; in [6], -4.41%. The Percent Effect in assay [7] amounted to 18.6%; in assay [8], 3.85%; in assay [9], 6.45%; in assay [10], 14.3%; in assay [11], 53%.
For the compound `Cc1nn(C)c(N(C)C)c1CNC1CCc2c(F)cccc21` (stereo unspecified), the Percent Effect is 0.322% in assay [1]; 13.2% in assay [2]; -5.14% in assay [3]; -4.54% in [4]; 4.89% in assay [5]; 5.75% in assay [6]. Besides, the Percent Effect in assay [7] was 17%; in assay [8] it was -1.05%; in [9], 6.37%; in assay [10], 17.1%; in assay [11] it was -6.66%.
For the compound `CC(NC(=O)Cn1cccn1)c1cccnc1` (stereo unspecified), the Percent Effect is -4.41% in [1]; 8% in [2]; -4.08% in assay [3]; 11% in [4]; 8.67% in assay [5]; 6.25% in assay [6]. For the same compound, the Percent Effect in assay [7] is 1.92%; in assay [8], 10.3%; in [9] it was 3.83%; in [10], 13.6%; in assay [11], -3.89%.
Turning to `O=C(c1cc(=O)[nH]c(=O)[nH]1)N1CCCCC1c1ccc(F)cc1` (stereo unspecified), the Percent Effect is 1.51% in assay [1]; 4.17% in [2]; 0.748% in assay [3]; -6.89% in [4]; -3.21% in assay [5]; 3.97% in [6]. Also, the Percent Effect is 16.8% in [7]; -0.138% in assay [8]; 5.26% in assay [9]; 2.56% in [10]; -2.94% in assay [11].
On to `Cc1cc(CN(C)C2CCCN(c3cccnn3)C2)on1` (stereo unspecified), for which the Percent Effect was -4.98% in [1]; -2.67% in assay [2]; -10.6% in assay [3]; -0.639% in assay [4]; 4.19% in assay [5]; 1.56% in [6]. Further, the Percent Effect in assay [7] is 16.2%; in [8], -1.53%; in assay [9], 11.5%; in assay [10] it was 13.6%; in assay [11] it was -1.67%.
`O=C(c1ccc(C2CCCO2)s1)N1CCS(=O)(=O)CC1` (stereo unspecified): the Percent Effect in assay [1] is -1.4%; in assay [2] it was 18.9%; in assay [3] it was -2.69%; in assay [4], 22.7%; in assay [5], 9.07%; in assay [6], 1.91%. For the same compound, the Percent Effect is 17.1% in [7]; 6.53% in [8]; 4.76% in assay [9]; 17.1% in [10]; -2.6% in assay [11].
Take `Cc1cn2c(n1)CCC(NC(=O)c1ccc(CS(C)(=O)=O)cc1)C2` (stereo unspecified): the Percent Effect in assay [1] was -7.39%; in assay [2] it was 13.2%; in assay [3], -4.52%; in [4] it was 4.15%; in [5], 7.71%; in [6], -3.06%. For the same compound, the Percent Effect in assay [7] is 4.68%; in assay [8], -9.1%; in [9] it was 5.39%; in assay [10] it was 12.2%; in assay [11], -9.28%.
`CN(C)C(=O)COC1COC2(CCN(S(C)(=O)=O)CC2)C1` (stereo unspecified): the Percent Effect in assay [1] is 0.201%; in assay [2] it was 13.5%; in assay [3], 1.81%; in [4] it was -7.02%; in [5], -1.47%; in assay [6], 9.87%. Also, the Percent Effect was 18.1% in [7]; -9.56% in assay [8]; 4.32% in assay [9]; 12.8% in assay [10]; -1.01% in [11].
In the case of `CCn1nccc1CNC(=O)C1CC1`, the Percent Effect in assay [1] is -5.07%; in [2], 10.4%; in assay [3], -0.00833%; in assay [4] it was 7.25%; in assay [5] it was 5.61%; in assay [6] it was -4.14%. Besides, the Percent Effect was 10.7% in assay [7]; -23.9% in assay [8]; 8.6% in [9]; 18.5% in [10]; 132% in assay [11].
With `Cc1cn2c(n1)CCC(NC(=O)CCC(F)(F)F)C2` (stereo unspecified), the Percent Effect in assay [1] was -7.86%; in assay [2], -7.89%; in [3], -7.17%; in [4], 16.2%; in assay [5] it was 5.51%; in assay [6] it was 0.36%. Besides, the Percent Effect in assay [7] was 3.64%; in assay [8] it was -6.31%; in assay [9], 3.45%; in [10], 16.1%; in assay [11], -6.39%.
